# In all, about 1,200 compounds went through this assay and about 210 (18%) were called active. Cut-off read from the data, not from the text of the source: active = inhibition above about 30%; inactive = the rest. The list comes from a sample in which actives are over-represented; it also holds similar structures and randomly drawn compounds.
# Assay: HTRF signal interference by compounds, confirmation, artefact control for SUMOylation inhibitor project, biochemical, uHTS (AID 2069)
# Conditions: HTRF interference counterscreen, fluorescence, at 35 µM, active compounds read high
row,Structure (SMILES),inhibition
1,CCC(C)NC(=O)c1c(N)n(CCCOC)c2nc3ccccc3nc12 (stereo unspecified),36.5% (active)
2,CCN(CC)c1ccc([N+](=O)[O-])c2cccnc12,-11.9% (inactive)
3,COc1ccc(Cc2nccc3cc(OC)c(OC)cc23)cc1OC,-2.9% (inactive)
4,O=C(O)c1cccc2c1NC(c1cccc([N+](=O)[O-])c1)C1CC(Sc3ccccc3[N+](=O)[O-])C(Cl)C21 (stereo unspecified),26.1% (inactive)
5,CC(C)[C@H]1C(=O)N2CCC[C@H]2[C@]2(O)O[C@](NC(=O)[C@@H]3C=C4c5cccc6[nH]cc(c56)C[C@H]4N(C)C3)(C(C)C)C(=O)N12,12.3% (inactive)
6,CN1CCc2nc3sc(C#N)c(N)c3c(-c3cccs3)c2C1,14.3% (inactive)
7,CCCCn1c(N)c(C(=O)OCC2CCCO2)c2nc3ccccc3nc21 (stereo unspecified),28.1% (inactive)
8,CN1CCN(c2ccc(S(C)(=O)=O)cc2[N+](=O)[O-])CC1,-0.45% (inactive)
9,CC(C)CCNC(=O)c1c(N)n(CC2CCCO2)c2nc3ccccc3nc12 (stereo unspecified),30.4% (active)
10,COc1ccc(Cn2c(N)c(C(=O)NCc3ccco3)c3nc4ccccc4nc32)cc1,11.2% (inactive)
11,Nc1c(C(=O)NC2CCCC2)c2nc3ccccc3nc2n1CC1CCCO1 (stereo unspecified),27.9% (inactive)
12,CCCCCn1c(N)c(C(=O)NCc2cccs2)c2nc3ccccc3nc21,12.7% (inactive)
13,CN1C[C@H](CO)C=C2c3cccc4[nH]cc(c34)C[C@H]21,36.9% (active)
14,CCCCNC(=O)c1c(N)n(CCCOC)c2nc3ccccc3nc12,30.9% (active)
15,COc1cc(Cn2c(N)c(C(=O)NCc3ccco3)c3nc4ccccc4nc32)cc(OC)c1OC,11.6% (inactive)
16,COc1ccc(OC)c(N2C(=O)NC(=O)/C(=C/c3ccc([N+](=O)[O-])s3)C2=O)c1,-8.75% (inactive)
17,O=C1NC(=O)N(Cc2ccco2)C(=O)/C1=C\c1cccn1CCOc1ccc(Cl)cc1,-5.15% (inactive)
18,Cn1c(O)c(/C=C2\N=c3ccccc3=C2CCNC(=S)NC2CC2)c(=O)n(C)c1=O,13.3% (inactive)
19,N#C/C(=C(/O)c1ccc(S(=O)(=O)N(CCCl)CCCl)cc1)c1nc2ccccc2[nH]1,28.4% (inactive)
20,CCCCn1c(N)c(C(=O)NCc2cccs2)c2nc3ccccc3nc21,9.9% (inactive)
21,Cc1c(CC(=O)N2C[C@H]3C[C@@H](C2)c2cccc(=O)n2C3)c(=O)oc2c(C)c(O)ccc12,50.5% (active)

row,Structure (SMILES),inhibition
1,c1ccc2c(NC3=NCCS3)cccc2c1,-3.5% (inactive)
2,O=C(O)CC1OCC=C2CN3CCC45C6=CC(=O)C(=O)C([N+](=O)[O-])=C6NC4C1C2CC35 (stereo unspecified),60.8% (active)
3,CC(C)CCn1c(N)c(C(=O)NCc2cccs2)c2nc3ccccc3nc21,15.4% (inactive)
4,COCCCn1c(N)c(C(=O)NCc2ccco2)c2nc3ccccc3nc21,34.1% (active)
5,CCCCn1c(N)c(C(=O)OCCOC)c2nc3ccccc3nc21,28.8% (inactive)
6,Cc1[nH]n(-c2ccccc2)c(=O)c1C(c1ccc([N+](=O)[O-])cc1)c1c(C)[nH]n(-c2ccccc2)c1=O,-5.95% (inactive)
7,COCCNC(=O)c1c(NC(=O)c2ccco2)n(Cc2ccccc2)c2nc3ccccc3nc12,17.8% (inactive)
8,O=C1NC(=S)NC(=O)C1=Cc1cccn1-c1ccc(O)cc1,21.8% (inactive)
9,CCOC(=O)c1c(NC(=O)c2c(N)n(CCCOC)c3nc4ccccc4nc23)sc2c1CCCC2,-0.35% (inactive)
10,CCCCn1c(NS(=O)(=O)c2ccccc2)c(C(=O)OCC)c2nc3ccccc3nc21,70.9% (active)
11,Cc1cc(/C=C2\C(=O)NC(=O)N(Cc3ccccc3)C2=O)c(C)n1-c1ccc(Cl)c(C(=O)O)c1,34.7% (active)
12,CC(C)OCCCNC(=O)c1c(N)n(CC2CCCO2)c2nc3ccccc3nc12 (stereo unspecified),51.1% (active)
13,CC(=O)c1ccc2c(c1)C1C(Cl)C(Sc3ccccc3[N+](=O)[O-])CC1C(c1ccccc1[N+](=O)[O-])N2 (stereo unspecified),-3.55% (inactive)
14,CC(C)CNC(=O)c1c(N)n(Cc2ccc3c(c2)OCO3)c2nc3ccccc3nc12,15.9% (inactive)
15,COCCCn1c(N)c(C(=O)OCCOC)c2nc3ccccc3nc21,29.9% (inactive)
16,CCC(C)NC(=O)c1c(N)n(Cc2ccc3c(c2)OCO3)c2nc3ccccc3nc12 (stereo unspecified),24.4% (inactive)
17,CCCCn1c(NC(=O)c2ccco2)c(C(=O)OCC)c2nc3ccccc3nc21,22.1% (inactive)
18,CC(C)CCNC(=O)c1c(N)n(Cc2ccc3c(c2)OCO3)c2nc3ccccc3nc12,19.7% (inactive)
19,O=C1NC(=O)N(Cc2ccco2)C(=O)/C1=C/c1ccc(-c2cccc([N+](=O)[O-])c2)o1,14.7% (inactive)
20,CN1CCC2(CC1)C(C#N)=C(N)NC(S)=C2C#N,76.5% (active)
21,O=C(O)CCn1cc(C=C2C(=O)NC(=O)NC2=O)c(-c2ccc(Br)cc2)n1,-3.4% (inactive)

row,Structure (SMILES),inhibition
1,O=C(O)c1ccc2c(c1)C1C(Cl)C(Sc3ccccc3[N+](=O)[O-])CC1C(c1cccc([N+](=O)[O-])c1)N2 (stereo unspecified),-6.5% (inactive)
2,O=C(N/N=C/c1c(O)n(Cc2ccco2)c(=O)[nH]c1=O)c1ccccc1O,22.9% (inactive)
3,Nc1c(C(=O)NCCCc2ccccc2)c2nc3ccccc3nc2n1Cc1cccs1,8% (inactive)
4,COc1cc(C(c2c(C)[nH]n(-c3ccccc3)c2=O)c2c(C)[nH]n(-c3ccccc3)c2=O)cc(OC)c1OC,3.8% (inactive)
5,COCCCn1c(N)c(C(=O)Nc2ccccc2)c2nc3ccccc3nc21,7.4% (inactive)
6,CCCNC(=O)c1c(N)n(Cc2ccc3c(c2)OCO3)c2nc3ccccc3nc12,9.15% (inactive)
7,CCCCn1c(NS(=O)(=O)c2ccc(C)cc2)c(C(=O)OCC)c2nc3ccccc3nc21,58% (active)
8,O=c1[nH]c(O)c(/C=C2\C=Nc3ccc(OCc4ccccc4)cc32)c(=O)[nH]1,8.25% (inactive)
9,O=C(c1cccn2c(=O)c3ccc(Cl)cc3nc12)N1CCC2(CC1)OCCO2,48.9% (active)
10,O=c1[nH]c(O)c(/C=C2/C=CC(c3cc(Cl)ccc3Cl)=N2)c(=O)[nH]1,18.3% (inactive)
11,Cc1ccccc1-n1c(O)c(/C=N/NC(=O)c2ccccc2O)c(=O)[nH]c1=S,3.4% (inactive)
12,CN1CCN(c2ccc3nccnc3c2)CC1,40.9% (active)
13,CCC(C)NC(=O)c1c(N)n(CC2CCCO2)c2nc3ccccc3nc12 (stereo unspecified),32.5% (active)
14,CCCNC(=O)c1c(N)n(CC2CCCO2)c2nc3ccccc3nc12 (stereo unspecified),42% (active)
15,Cc1ccsc1C(=O)C1CCCN(Cc2ccc(-n3cccn3)cc2)C1 (stereo unspecified),30.6% (active)
16,COCCCn1c(N)c(C(=O)NCCC(C)C)c2nc3ccccc3nc21,24.1% (inactive)
17,CC(=O)c1ccc2c(c1)C1C(Cl)C(Sc3ccccc3[N+](=O)[O-])CC1C(C(=O)O)N2 (stereo unspecified),5.25% (inactive)
18,COCCNC(=O)c1c(N)n(CCC(C)C)c2nc3ccccc3nc12,34.7% (active)
19,CCOCCCn1c(N)c(C(=O)Nc2sc3c(c2C(=O)OC)CCCC3)c2nc3ccccc3nc21,-2.4% (inactive)

# From PubChem BioAssay AID2069 (Sanford-Burnham Center for Chemical Genomics, 2009)
